# Source: PubChem BioAssay (National Center for Advancing Translational Sciences (NCATS))
# ERK EGF block: qHTS Assay for Inhibitors of the ERK Signaling Pathway using a Homogeneous Screening Assay; Stimulation with EGF; HEK293-V1b, EGF-stimulated phospho-ERK AlphaScreen; Potency, µM (highest dose often 11.5 µM), inactives show at the top dose activity change, negative = inhibition, actives largely listed as inhibitors; 130,000 compounds, 0.41% hits; AID 1454, 2008; active = well fitted inhibition curve with a large enough effect;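 also: plate controls were stimulated vehicle wells for no effect and unstimulated vehicle basal for full effect; nearly all actives have a fitted effect of over 55% in size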
#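 Concentration-response of compounds against EGF-driven ERK phosphorylation in V1b-expressing HEK293 cells; 30 min preincubation, 5 min EGF, AlphaScreen detection; Normalized to DMSO basal and 25 nM EGF.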
# * marks the source's active call; other numbers are inactive results; [ ] = remark or other dose. Only a selection was taken, and hits are over-represented in it overall. Potency is read from the fitted curve at half-maximal effect.
SMILES,ERK EGF block
CCCOc1ccc(/C=N/NC(=S)Nc2ccccc2[N+](=O)[O-])c(O)c1,1.6%
Cc1ccc(N/C(=N/S(=O)(=O)c2cccs2)c2ccccc2)c(C)c1,3.5%
CN(C)c1ccc(C(=O)NNC(=O)c2ccc(Cl)cc2)cc1,-1.1%[57.5 µM]
COC(=O)[C@@H]1CCCN1C(=O)[C@H]1C[C@@H]1[C@H](NC(=O)OCc1ccccc1)c1ccccc1,-9.7%
Cc1ccc(CNS(=O)(=O)NCc2cccs2)cc1,-2.2%
CCCN1C(=O)/C(=C/c2ccncc2)SC1=S,2.2%
COc1cc(C=C2C(=O)c3ccccc3C2=O)cc(OC)c1,-3.1%[57.5 µM]
O=C(Nc1cccc(Cl)c1N1CCCCC1)c1ccc(N2CCOCC2)c([N+](=O)[O-])c1,5.8%
CCOC(=O)/C(C#N)=C(C)/C=C1\Sc2ccccc2N1CC,3.0%
Cc1sc2ncnc(N[C@@H](Cc3c[nH]c4ccccc34)C(=O)O)c2c1C,5.6%
Nc1ccc(C(=O)Oc2ccccc2)c(O)c1,15.8%
O=C(O)c1ccc2cc(-c3ccc(O)c(C45CC6CC(CC(C6)C4)C5)c3)ccc2c1,25.1µM*
CC(C)=CC1C(CO)C1(C)C (configuration not stated),20.2%
NC[C@@H]1O[C@@H](O[C@H]2[C@H](O)[C@H](O[C@@H]3O[C@H](CO)[C@@H](O)[C@H](N)[C@@H]3O)[C@@H](N)C[C@H]2N)[C@H](N)C[C@@H]1O,-10.1%[25.7 µM]
Cc1cc(N(C)C)ccc1N=Nc1ccc2ncccc2c1,20µM*
Cc1ccc(N2CCN(/N=C/c3ccccc3[N+](=O)[O-])CC2)cc1,-3.8%
C[C@@H]1C[C@](C)(C(=O)c2ccc3ccccc3c2)C=C1c1ccc2ccccc2c1,0.2%
Cc1cc(F)ccc1S(=O)(=O)Nc1ncnc2sc3c(c12)CCC3,0.9%[57.5 µM]
CN(C)c1ccnc2c[cH-]cc12.[Fe].c1ccc(-[c-]2[c-](-c3ccccc3)[c-](-c3ccccc3)[c-](-c3ccccc3)[c-]2-c2ccccc2)cc1 (configuration not stated),3.16µM*
Cc1ccc(Nc2ncnc3ccccc23)cc1,25.1µM*
CCc1cccc(C)c1NC(=S)NCC1CCN(c2ccc(OC)cc2)C1 (configuration not stated),10µM*
CCN(CC)S(=O)(=O)c1cc(NC(=O)Cn2ncc(Cl)c(Cl)c2=O)ccc1C,20µM*
CN(C)Cc1ccccc1-c1cncnc1NCc1cccs1,27.2%
Cc1ccc(OCC(=O)NCCc2c[nH]c3ccccc23)cc1,-8.8%
CC(=O)N(c1ccc(C)cc1)c1nc(C)cc(C)c1C#N,3.1%[57.5 µM]
SMILES,ERK EGF block
COC1=C(OC)C(=O)c2ccccc2C1=O,9.9%
O=C(NC1CCCCNC1=O)c1ccccc1 (configuration not stated),0.7%[57.5 µM]
Cc1ccc(SC2=C(Sc3ccc(C)cc3)C(=O)c3ccccc3C2=O)cc1,2.0%[57.5 µM]
CN(C)Cc1ccccc1-c1cncnc1NCc1cccnc1,14.3%
C=CCN1C(=O)/C(=C\c2cc(Br)c(OCc3ccccn3)c(OC)c2)SC1=S,0.1%
Cc1cccc(N=C2NC(=O)/C(=C/c3cccs3)S2)c1,25.1µM*
Cc1nc2ccccc2nc1OCC(=O)Nc1ccc(F)cc1,-10.6%
C[N+](C)(C)CCO,11.8%
Cc1[nH]c2ccccc2c1/C=N/Nc1ccccc1[N+](=O)[O-],25.1µM*
COc1ccccc1/C=N\Nc1ccccc1[N+](=O)[O-],10µM*
CN(C)c1ccc(/C=C2\CCC/C(=C\c3ccccc3)C2=O)cc1,-4.4%
Cc1ccccc1C(=O)Nc1c(-c2cccs2)c(=O)c2ccccc2n1C,-0.9%[57.5 µM]
CCc1ccc(NC(=O)NCC2CCN(c3ccc(OC)cc3)C2)cc1 (configuration not stated),-17.4%[57.5 µM]
O=C(O)COc1cccc(-c2ocnc2-c2nc(-c3ccccc3)c(-c3ccccc3)o2)c1,-5.3%
COc1ccc(N2C(=O)/C(=C/N(C)C)NC2=S)cc1,1.7%[57.5 µM]
COCC(=O)N1CCC2(CC1)CN(C(=O)Nc1ccccc1)C2,3.1%
COC(=O)C(=Cc1cc(Br)c(OC)c(Br)c1)C(=O)OC,-11.9%
COc1cc(C(=O)Nc2ccc(Cl)c([N+](=O)[O-])c2)cc(OC)c1OC,2.0%
Cc1cc(=O)n2[nH]c(N)c(N=Nc3ccccc3)c2n1,6.4%
CN(C)c1ccnc(Nc2ccccc2)c1C#N,6.9%[57.5 µM]
Cc1nc2cnc(Nc3ccccc3)nc2n(C)c1=O,-3.5%
Cc1ccc(NC(=O)C(c2ccccc2)N(C)C)cc1Cl (configuration not stated),-6.9%
COc1ccc(C(=O)N2C(=S)NC(=O)/C2=C\c2ccc(C)cc2)cc1,1.3%
COc1cccc(/C=N/Nc2ncnc(Cl)c2N)c1O,-4.1%
Cc1nn(CC(=O)NCc2cc3ccccc3[nH]2)c(C)c1[N+](=O)[O-],14.1µM*
